Assay outcomes as filed in PubChem BioAssay.
A selection: hits, their analogues and other compounds. The true share with any hit is near 0.93%.
F508del corr – CFTR F508del correction in bronchial cells; activity (quench increase), % at 7.58 µM; CFBE cells, YFP halide quenching; stimulated with forskolin plus potentiator P3; % fluorescence drop versus neutral controls; AID 720511; hit rate 0.36% among 350,000;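 active means mean added fluorescence quench of at least 8% versus neutral control, with both replicates also reaching 8%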;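 further: cells transiently co-express mutant CFTR-F508del with the halide-sensitive YFP; corrector assay measuring rescue of mutant channel to the surface after 24 h compound exposure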
HIF activator – HIF pathway transcriptional activation. U2OS HRE-luciferase reporter, luminescence; normalized: DMSO 0%, desferrioxamine 100%. activation, % at 7.5 µM (by protocol). hit rate 0.32% among 300,000;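 active means mean activation of at least 10% of the iron chelator positive control signal, with at least half of replicates also reaching 10%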
697 NFkB inh – lowers PMA/ionomycin-induced NF-kB signal in 697 B cells; 697 B-cell NF-kB luciferase reporter, 16 h; hit rate 0.33% among 330,000; inhibition, % at 4 µM; in the data active means inhibition above about 35%
Jurkat NFkB inh – inhibitors of the PMA/ionomycin-induced NF-kB reporter in Jurkat cells; PMA/ionomycin-induced NF-kB luciferase reporter, luminescence; AID 435003; hit rate 0.53% among 330,000; inhibition, % at 4 µM; in the data active means inhibition above about 50%
* marks the source's active call; other numbers are inactive results; . = no result given.

SMILES	F508del corr	HIF activator	697 NFkB inh	Jurkat NFkB inh
O=C1NC(=Nc2cccnc2)S/C1=C/c1ccc(F)cc1	14.3*	1.0	2.3	6.6
CCCN1C[C@@H](C)[C@@H](OC)CN(C)C(=O)c2ccc(NC(=O)c3cccc(OC)c3)cc2OC[C@H]1C	6.1	.	.	.
Cn1c(CC(=O)NN)c(Sc2ccccc2)c2ccccc21	11.8*	1.5	4.7	1.9
C=CCn1c(C)cc(C(=O)COC(=O)c2ccc(N)c([N+](=O)[O-])c2)c1C	-2.1	3.0	-193.6	-126.5
CC(=O)c1cc(NC(=O)c2cccc(C(F)(F)F)c2)c(=O)oc1C	10.7*	0.7	5.5	4.8
O=C(C[C@H]1C[C@@H]2c3cc(NC(=O)Nc4ccccc4)ccc3O[C@@H]2[C@@H](CO)O1)NC1CCCCC1	-2.4	.	.	.
O=C(Nc1nccs1)c1ccc(Br)cc1	0.4	2.1	-71.4	-51.3
CCOCCCNC(=S)Nc1cc(C)cc(C)c1	.	143.1*	2.0	9.7
O=C1C(=O)c2ccccc2C(O)=C1c1cccc([N+](=O)[O-])c1	-8.9	23.2*	-24.6	-7.8
COc1ccc(C2C(C(=O)Nc3cccc(OC)c3)c3ccccc3C(=O)N2C)cc1 (stereo not drawn)	-2.5	-0.1	23.2	1.0
COc1ccccc1C(=O)Nc1ccc2c(c1)OC[C@H](C)N(C(C)=O)C[C@H](C)[C@@H](OC)CN(C)C2=O	0.3	.	.	.
CC(C)N(C(=O)CSc1nc2ccccc2n1Cc1ccccc1)C(C)C	.	-1.2	1.6	0.5
CNC(=O)Nc1ccc(C2SCCS2)cc1	-4.2	8.2	10.3	-7.5
CCc1cc2c(=O)[nH]c(-c3ccccn3)nc2s1	.	10.9*	-180.1	45.9
CCC(=O)N1CC2(C1)CN(Cc1ccccc1Cl)[C@H](CO)c1c2c2ccc(OC)cc2n1C	-0.4	.	.	.
Cc1ccc(N/N=C(\C#N)C(=N)N2CCCCC2)cc1	-1.8	2.8	-159.9	-124.8
COc1ccc2c3c(n(C)c2c1)[C@@H](CO)N(C(=O)C1CC1)CC31CCN(Cc2cccc(F)c2)CC1	5.8	.	.	.
O=C(CN1CCOCC1)NCC[C@@H]1CC[C@H](NC(=O)c2ccc3c(c2)OCO3)[C@@H](CO)O1	0.7	.	.	.
COc1ccc(S(=O)(=O)N(C)C[C@@H]2Oc3ccc(NC(=O)C4CCCCC4)cc3C(=O)N([C@@H](C)CO)C[C@@H]2C)cc1	-0.4	.	.	.
CCc1ccc(OCc2n[nH]c(=S)n2C(C)CCCC(C)C)cc1 (stereo not drawn)	17.0*	-0.2	10.9	11.2
COc1cc(OC)cc(C(=O)OCC(=O)NC(c2ccccc2)c2ccccc2)c1	8.2*	.	11.4	-1.4
O=C(Cc1ccncc1)Nc1ccc2c(c1)[C@@H]1C[C@H](CC(=O)N3CCCCC3)O[C@@H](CO)[C@@H]1O2	2.2	.	.	.
CCCNC(=O)N1CC2(CN(CC3CCCCC3)C2)c2c(n(C)c3cc(OC)ccc23)[C@H]1CO	9.3*	.	.	.
O=C(/C=C/c1cn(-c2ccccc2)nc1-c1ccccc1)Nc1ccc(C(=O)O)cc1	-0.8	16.0*	-64.4	-15.8
C#CC[N+](C)(C)CCCCCCCCCC	.	0.0	-7.5	29.8
SMILES	F508del corr	HIF activator	697 NFkB inh	Jurkat NFkB inh
C[C@@H]1CN([C@@H](C)CO)C(=O)c2cc(-c3cccc(F)c3)cnc2O[C@H]1CN(C)Cc1cccnc1	-2.6	.	.	.
Cc1ccc2nc(-c3ccccc3NC(=O)CCC(=O)O)c(=O)[nH]c2c1	-1.9	24.1*	-27.9	-13.1
CN(C)c1cccc(C(=O)Nc2cccc(F)c2)c1	.	2.7	-26.6	-37.4
COc1ccc2cc3cc(C(=O)N4CCN(c5ccccn5)CC4)oc3nc2c1	-1.1	55.6*	4.0	2.4
COc1ccc(Cc2nnc(NC(=O)c3ccc(F)cc3)s2)cc1OC	8.6*	2.9	-14.0	-5.7
CCN(CC)c1ccc2c(C)c(Cl)c(=O)oc2c1	-0.2	0.6	20.9	0.4
CC1(C(=O)NCc2ccccc2)Cc2c(-c3ccc(C(N)=O)cc3)ccnc2O1 (stereo not drawn)	14.5*	.	.	.
O=C(N/N=C/c1ccccc1OC(F)F)c1cc(-c2ccncc2)nc2ccccc12	9.5*	1.2	-36.0	21.6
Cc1noc(C)c1S(=O)(=O)Nc1ccc2c(c1)C(=O)N([C@@H](C)CO)C[C@H](C)[C@@H](CN(C)S(=O)(=O)c1cn(C)cn1)OCCCC[C@H](C)O2	2.1	.	.	.
COc1ccc(NC(=O)C(=O)c2cn(CC(=O)N3CCCC3)c3ccccc23)cc1OC	9.3*	0.8	6.3	31.5
O=C1C(SCCO)=C(SCCO)C(=O)c2ccccc21	10.4*	.	-51.6	16.7
CCOc1ccc(/C=N/NC(=O)c2[nH]ncc2Br)c(O)c1	3.7	22.5*	-172.7	-66.8
C[C@H](NC(=O)C[C@H]1C=C[C@@H](NC(=O)Cc2ccccn2)[C@@H](CO)O1)c1ccccc1	3.9	.	.	.
Cc1cc(/C=N/n2c(COc3ccccc3)nc3ccccc3c2=O)c(O)c([N+](=O)[O-])c1	.	14.5*	-55.0	2.9
CCOC(=O)c1cnc(-n2nc(C)cc2C)nc1NNc1nc(-c2ccccc2)cc(-c2ccccc2)n1	.	18.4*	3.5	21.3
Cc1ccc(-c2cccc(-c3cc(=O)oc4ccc(C(C)(C)C)cc34)c2)cc1	8.7*	.	10.0	.
O=C(C[C@H]1C=C[C@H](NC(=O)Nc2ccc(F)cc2)[C@@H](CO)O1)NCc1cccc(F)c1	0.9	.	.	.
COc1ccc(-c2cc(=O)c3c(O)cc(O)cc3o2)cc1	9.8*	.	-211.2	-110.4
COc1ccc2cc(C#N)c(SCC(=O)N3CCCC3)nc2c1	.	1.4	-1.8	-29.1
CC(C)c1ccc(-c2c(C#N)c(N)nc3c2CCCCC3)cc1	.	267.9*	4.6	14.7
CCN(CCCCCN(C)C)Cc1cc2ccccc2o1	0.4	684.5*	-8.8	-21.1
Brc1ccc(-c2nnc(Cc3ccccc3)o2)cc1	0.0	3.0	-85.9	-68.5
Oc1c(C(c2ccccc2Cl)N2CCCC2)ccc2cccnc12 (stereo not drawn)	-2.5	59.0*	-6.7	11.2
O=C(NNC(=O)c1ccncc1)Nc1ccc(Cl)cc1	8.2*	.	.	.
CC(C)(C)c1csc(NNC(=O)c2ccc(Br)cc2)n1	3.9	11.5*	-12.1	-16.6
C[C@@H]1CN([C@H](C)CO)C(=O)c2cc(NS(=O)(=O)c3ccc(Cl)cc3)ccc2O[C@@H](C)CCCCO[C@H]1CN(C)S(=O)(=O)c1ccc(F)cc1	0.9	.	.	.
N#C[C@H]1[C@H](c2ccc(C3=CCCCC3)cc2)[C@@H](CO)N1C(=O)NC1CCCCC1	10.1*	.	.	.
Oc1c(CN2CCOCC2)cc(COCc2ccccc2)c2cccnc12	.	53.0*	.	.
CC(C)N1CCc2c(sc(NC(=O)c3ccc([N+](=O)[O-])o3)c2C(N)=O)C1	15.0*	-1.6	-8.5	38.5
CC1CN(C(=O)COc2ccc3ccccc3c2Br)CC(C)O1 (stereo not drawn)	1.4	-0.1	7.3	-8.8
